Source: PubChem BioAssay (NCATS)
A number with no mark means an inactive call. Results filed as inconclusive are left out. A call without a number means that no potency is given here. The source made the active and inactive calls. The call rests on the fitted dose curve; in most records, active means well fitted curve in the direction sought with a large enough effect; inconclusive means small, poorly fitted or top-dose-only effect, or another doubt; inactive means no such curve, though single readings can be large; an effect the other way counts as inactive or inconclusive.

Legend:
[1] = system: Zika virus NS2B-NS3 protease; test: Primary screen GU AMC qHTS for Zika virus inhibitors (AID 1347154); further: nearly all actives have a fitted effect of over 70% in size
Procedure, shortened: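 Unlinked Zika NS2B hydrophilic domain–NS3 protease complex at 25 nM in 10 mM Tris-HCl pH 8.0, 0.01% Tween 20, with an AMC peptide substrate. Fluorescence change (340/450 nm) over 15 min at room temperature, normalized to controls, fitted to 4-parameter Hill.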

[2] = system: Zika virus NS2B-NS3 protease (unlinked complex); test: Primary screen GU Rhodamine qHTS for Zika virus inhibitors: Unlinked NS2B-NS3 protease assay (AID 1347159); further: nearly all actives have a fitted effect of over 60% in size
Procedure, shortened: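 A qHTS format was used, with compound concentrations ranging up to 114 microM. Each compound was preincubated with 25 nM NS2B-NS3 protease, and the substrate was then added at 1.5 microM. Curves were fitted with a 4-parameter Hill model.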

[3] = system: Zika virus NS2B-NS3 protease (linked construct); test: Primary screen NINDS Rhodamine qHTS for Zika virus inhibitors (AID 1347160); further: nearly all actives have a fitted effect of over 55% in size
Procedure, shortened: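 Kinetic fluorescence (Ex 480 nm, Em 540 nm) over 15 min with 1.5 microM Rhodamine110 peptide and 25 nM linked protease.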

[4] = molecular target: Lysine-specific demethylase 5B (Homo sapiens) (UniProt Q9UGL1); test: Optimization screen for KDM5B Histone Demethylases FDH coupled qHTS against the LOPAC library (AID 1347166)
Lysine-specific demethylase 5B (Homo sapiens), sequence (Q9UGL1 whole entry, looked up): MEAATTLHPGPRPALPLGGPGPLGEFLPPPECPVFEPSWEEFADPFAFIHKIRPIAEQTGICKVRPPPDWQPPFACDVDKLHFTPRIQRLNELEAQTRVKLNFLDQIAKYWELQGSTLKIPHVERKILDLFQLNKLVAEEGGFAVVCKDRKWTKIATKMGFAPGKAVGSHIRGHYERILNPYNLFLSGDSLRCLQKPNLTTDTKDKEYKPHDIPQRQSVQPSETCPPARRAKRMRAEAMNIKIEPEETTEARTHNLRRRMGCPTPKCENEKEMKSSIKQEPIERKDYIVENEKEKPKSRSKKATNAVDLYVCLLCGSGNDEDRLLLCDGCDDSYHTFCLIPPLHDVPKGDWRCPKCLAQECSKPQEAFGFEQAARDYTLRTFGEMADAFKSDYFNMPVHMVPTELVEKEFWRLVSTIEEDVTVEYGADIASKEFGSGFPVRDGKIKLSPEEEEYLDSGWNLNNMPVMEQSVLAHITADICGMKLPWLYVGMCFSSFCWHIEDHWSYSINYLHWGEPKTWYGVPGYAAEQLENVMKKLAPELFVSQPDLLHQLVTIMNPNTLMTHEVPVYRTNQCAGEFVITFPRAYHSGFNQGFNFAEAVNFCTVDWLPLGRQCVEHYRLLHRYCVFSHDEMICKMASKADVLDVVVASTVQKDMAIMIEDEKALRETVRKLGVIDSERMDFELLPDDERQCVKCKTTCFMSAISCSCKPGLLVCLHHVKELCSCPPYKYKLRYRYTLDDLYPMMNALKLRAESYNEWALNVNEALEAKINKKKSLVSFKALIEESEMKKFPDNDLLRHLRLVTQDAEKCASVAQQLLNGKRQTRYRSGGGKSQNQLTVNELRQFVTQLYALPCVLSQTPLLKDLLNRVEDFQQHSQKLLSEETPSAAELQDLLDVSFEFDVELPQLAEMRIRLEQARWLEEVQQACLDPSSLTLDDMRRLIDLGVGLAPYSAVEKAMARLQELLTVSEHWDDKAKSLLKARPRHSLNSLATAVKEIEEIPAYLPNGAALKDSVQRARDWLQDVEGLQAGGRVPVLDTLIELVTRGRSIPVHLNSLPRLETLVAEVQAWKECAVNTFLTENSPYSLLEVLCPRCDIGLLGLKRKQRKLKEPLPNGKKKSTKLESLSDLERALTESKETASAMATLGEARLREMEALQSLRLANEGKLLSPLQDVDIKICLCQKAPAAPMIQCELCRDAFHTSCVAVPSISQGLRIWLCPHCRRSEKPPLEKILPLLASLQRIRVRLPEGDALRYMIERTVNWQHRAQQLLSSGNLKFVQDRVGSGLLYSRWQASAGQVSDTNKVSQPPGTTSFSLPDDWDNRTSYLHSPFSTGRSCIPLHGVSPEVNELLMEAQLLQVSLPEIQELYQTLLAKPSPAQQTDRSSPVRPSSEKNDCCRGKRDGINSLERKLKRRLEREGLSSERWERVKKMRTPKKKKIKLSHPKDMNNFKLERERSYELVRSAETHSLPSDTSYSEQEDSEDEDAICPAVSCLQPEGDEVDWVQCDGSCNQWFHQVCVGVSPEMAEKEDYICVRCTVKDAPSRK
Procedure, shortened: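 KDM5BDeltaAP (200nM final) preincubated 10 min with compound, then 12.5uM H3K4Me3, 25uM a-ketoglutarate, ascorbate, Fe(II), NAD+ and FDH added; 50mM HEPES pH 7.5, 0.01% Tween-20. NADH fluorescence (340/450 nm) change over 30 min, room temperature.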

[5] = qHTS to identify inhibitors of the type 1 interferon - major histocompatibility complex class I in skeletal muscle: primary screen against the NCATS LOPAC collection (AID 1347405);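 further: lytic HiBiT luminescence reporting HLA-B protein level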; further: potency means the concentration at half of the fitted maximal effect
Procedure, shortened: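 CRISPR-engineered immortalized human myoblasts (C25cl48) with HiBiT fused to endogenous HLA-B*08:01, stimulated with 4 ng/ml IFN-beta. LOPAC compounds tested as a 7-point 1:4.3 titration (top 46 uM final), 24 h at 37 C; lytic HiBiT luminescence read.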

[6] = qHTS for inhibitors of adenylyl cyclases using a fission yeast platform: a pilot screen against the NCATS LOPAC library (AID 1347410)
Procedure, shortened: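 Fission yeast qHTS: CHP2027 cells (AC9-GNAS-PDE4D2, fbp1-GFP), 5x10^6 cells/mL working density, EMM + His/Lys/Ura; LOPAC at up to 57 µM final; 18 h dark, 30C; GFP by laser cytometry. DPI positive control, DMSO vehicle.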

[7] = molecular target: Protein phosphatase 1D (Homo sapiens) (UniProt O15297); test: RapidFire Mass Spectrometry qHTS Assay for Modulators of WT P53-Induced Phosphatase 1 (WIP1) (AID 1347424);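 further: amount of dephosphorylated VEPPL-S-QETFS peptide product formed by WIP1; series mostly up to about 63 µM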
Protein phosphatase 1D (Homo sapiens), sequence (O15297 whole entry, looked up): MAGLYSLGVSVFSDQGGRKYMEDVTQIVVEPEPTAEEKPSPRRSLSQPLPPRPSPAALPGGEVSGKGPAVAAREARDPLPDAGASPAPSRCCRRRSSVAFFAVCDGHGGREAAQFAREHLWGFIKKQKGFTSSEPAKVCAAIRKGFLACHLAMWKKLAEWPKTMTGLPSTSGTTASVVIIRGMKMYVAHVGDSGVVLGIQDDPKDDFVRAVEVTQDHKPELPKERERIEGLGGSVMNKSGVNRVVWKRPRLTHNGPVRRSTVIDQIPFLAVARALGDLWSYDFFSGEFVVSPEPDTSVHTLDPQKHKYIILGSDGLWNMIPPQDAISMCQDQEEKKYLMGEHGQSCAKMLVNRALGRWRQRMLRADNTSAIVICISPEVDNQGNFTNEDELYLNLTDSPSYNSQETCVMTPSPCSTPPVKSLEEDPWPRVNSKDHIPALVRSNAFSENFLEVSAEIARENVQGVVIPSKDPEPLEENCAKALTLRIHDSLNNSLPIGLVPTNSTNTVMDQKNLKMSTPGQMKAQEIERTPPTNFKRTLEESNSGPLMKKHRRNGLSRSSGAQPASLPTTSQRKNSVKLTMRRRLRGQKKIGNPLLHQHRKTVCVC
Procedure, shortened: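 10 nM WIP1 preincubated with compounds 1 hr at room temperature in pH 7.5 Tris buffer with 30 mM MgCl2, 1 mM TCEP; 2 uM VEPPL-pS-QETFS phosphopeptide for 5 min, formic acid quench; dephosphorylated product quantified by RapidFire MS against labelled standard.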

[8] = molecular target: Protein phosphatase 1D (Homo sapiens) (UniProt O15297); test: Rhodamine-PBP qHTS Assay for Modulators of WT P53-Induced Phosphatase 1 (WIP1) (AID 1347425)
Procedure, shortened: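 5 nM WIP1 + 10 uM Rh-PBP, 50 mM Tris pH 7.5, 30 mM MgCl2, 1 mM TCEP, 0.1 mM EGTA, BSA; cpds pinned, 1 hr RT; + 10 uM phosphopeptide; fluorescence 1-min reads x 11 min; delta = f1 - f0.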

[9] = Validation qHTS assay for inhibitors of Activation Induced Cytidine Deaminase (AID): UDG Counterscreen signal (AID 1347427)
Procedure, shortened: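 Counterscreen read of UDG activity (2 U/mL, 4/3x) in the FRET deamination format with AID (1 uM, 4/3x), DJC20/DJC23 substrates (250 nM, 4x), 4 h at room temperature. NaOH stop, fluorescence at 560 ex/665 em.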

[10] = molecular target: Single-stranded DNA cytosine deaminase (Homo sapiens) (UniProt Q9GZX7); test: Validation qHTS assay for inhibitors of Activation Induced Cytidine Deaminase (AID): AID signal (AID 1347429)
Single-stranded DNA cytosine deaminase (Homo sapiens), sequence (Q9GZX7 whole entry, looked up): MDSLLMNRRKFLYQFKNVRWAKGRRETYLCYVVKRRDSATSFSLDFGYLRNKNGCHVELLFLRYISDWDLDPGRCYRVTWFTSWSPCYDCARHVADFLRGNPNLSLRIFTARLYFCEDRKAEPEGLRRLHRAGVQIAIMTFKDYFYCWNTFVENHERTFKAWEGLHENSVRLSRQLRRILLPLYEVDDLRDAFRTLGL
Procedure, shortened: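 FRET deamination assay: 1 uM AID (4/3x stock) with UDG, compound up to 114 uM, then 250 nM DJC20/DJC23 substrate (4x stock) for 4 hr at room temperature. NaOH added, 30 min; fluorescence read 540/590 nm.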

[11] = qHTS to identify inhibitors of the type 1 interferon - major histocompatibility complex class I in skeletal muscle: primary screen against the NCATS Pharmaceutical Collection (AID 1347407);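 further: luminescence of HiBiT knocked into endogenous HLA-B as interferon-induced MHC class I level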; further: potency means the concentration at half of the fitted maximal effect
Procedure, shortened: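 Luminescence from HiBiT-tagged endogenous HLA-B*08:01 served as the read-out of IFN-beta-induced MHC class I in CRISPR-engineered C25cl48 myoblasts. Cells received 4 ng/ml IFN-beta plus compound (high final 46 uM, […]) for 24 h.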

[12] = Primary qHTS for inhibitors of La Crosse Virus (LACV) - induced cell death in SH-SY5Y cells (AID 1508616);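 further: top concentration of the series differs between compounds; higher means more rescue of cells from virus-induced death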
Procedure, shortened: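 SH-SY5Y cells (6000/well) plated 24 h, then given compounds by pin transfer and LACV at 0.01 MOI for 6 days at 37C. Viability measured by ATPLite luminescence, normalized to infected DMSO and uninfected DMSO.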

[13] = qHTS to identify inhibitors of the type 1 interferon - major histocompatibility complex class I in skeletal muscle: primary screen against the NCATS Mechanism Interrogation Plate v5.0 (MIPE) Libary (AID 1347411); further: nearly all actives have a fitted effect of over 65% in size; further: potency means the concentration at half of the fitted maximal effect
Procedure, shortened: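 Immortalized human myoblasts (C25cl48) with HiBit knocked into endogenous HLA-B*08:01 were stimulated with 4 ng/ml IFN-beta and given compounds in 11-point 1:3 titration from 46 uM. After 24 h at 37 C, lytic HiBiT luminescence was read.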

Row | SMILES | Potency [1] | Potency [2] | Potency [3] | outcome [4] | Potency [5] | outcome [6] | outcome [7] | outcome [8] | Potency [9] | Potency [10] | Potency [11] | outcome [12] | Potency [13]
1 | CCN(CC)CCNC(=O)c1cc(Cl)c(N)cc1OC | inactive | inactive | inactive | inactive | inactive | inactive | inactive | inactive | inactive | inactive | – | – | –
2 | c1ccc(CN(CC2=NCCN2)c2ccccc2)cc1 | inactive | inactive | inactive | – | – | – | – | – | – | – | inactive | inactive | –
3 | CCCCN1CCCC[C@H]1C(=O)Nc1c(C)cccc1C | inactive | inactive | inactive | – | – | – | inactive | inactive | – | – | inactive | – | –
4 | CC(C)C(=O)c1c(C(C)C)nn2ccccc12 | inactive | – | – | inactive | inactive | inactive | inactive | inactive | inactive | inactive | inactive | inactive | –
5 | CC[C@H]1CN2CCc3cc(OC)c(OC)cc3[C@@H]2C[C@@H]1C[C@H]1NCCc2cc(OC)c(OC)cc21 | inactive | – | – | inactive | 282 nM (active) | inactive | inactive | inactive | inactive | inactive | 264 nM (active) | – | 658 nM (active)
6 | CN1CCOC(c2ccccc2)c2ccccc2C1 (configuration not stated) | inactive | inactive | inactive | – | – | – | inactive | inactive | – | – | inactive | inactive | –
7 | NC(=O)c1ncn([C@@H]2O[C@H](CO)[C@@H](O)[C@H]2O)n1 | inactive | – | – | inactive | inactive | inactive | inactive | inactive | inactive | inactive | inactive | inactive | inactive
8 | CC(C(O)c1ccc(O)cc1)N1CCC(Cc2ccccc2)CC1 (configuration not stated) | inactive | inactive | inactive | inactive | inactive | inactive | inactive | inactive | inactive | inactive | inactive | – | –
9 | Cn1c(=O)c2c(ncn2CC2OCCO2)n(C)c1=O | inactive | inactive | inactive | – | – | – | inactive | inactive | – | – | inactive | inactive | inactive
10 | O=C(CCCN1CCN(c2ccccn2)CC1)c1ccc(F)cc1 | inactive | inactive | inactive | – | – | – | inactive | inactive | – | – | inactive | inactive | –
11 | OCC(O)CN1CCN(c2ccccc2)CC1 (configuration not stated) | inactive | inactive | inactive | – | – | – | inactive | inactive | – | – | inactive | inactive | –
